In all, about 53,000 sequences went through this assay and about 3,700 (7%) were called active. Many of the other results were omitted from the sample, so actives are more common in it than they were. Unmarked numbers belong to inactive results.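 Rule for the calls: active = gene knockdowns whose robust z-score for IL-1 alpha signal is at least 2 or at most -2, so actives lie on both sides; inactive = the rest.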

The test can be described thus: Components of the Cytosolic LPS Sensing Pathway: Gene Identification via Genome-wide siRNA Screen.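 Note: robust z of the log signal after scaling to non-targeting control siRNA wells of the plate.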 Particulars: RAW264.7 macrophages, IL-1a HTRF, actives lie on both sides, screened at 100 nM (by protocol), cells primed 5 h with Pam3CSK4 first. A digest of the protocol:
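RAW264.7; siRNA 100 nM final, RNAiMAX, 48h 37 degrees C; Pam3CSK4 5 h; LipidA + TransIT-TKO 24 h; IL-1a HTRF; CellTiter-Glo viability; robust z vs negative-control median.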
(Time-resolved FRET reads energy transfer from a long-lived donor to a nearby acceptor.)
With GCAGCAGUAAUGAUGGAUCTT against Ncoa3, the z-score is 2.47 (active).

In the case of CGUGGAAGAAAUAAUUAGGTT against Faap24, the z-score was 0.664.

For GGAAGGAGCUUCGAAAAAATT against Pex16, the z-score was 0.129.

As to CGACCAUUCCUUUGAGUUATT against Atl1, the z-score was 3.09 (active).

Take “GGCUGAUGAUACUUAAACATT against Vmn1r83”: the z-score is -1.26.

For the sequence GGUGUUGUUUCGAAUUAUUTT against Xrn1, the z-score is 0.44.

Take GGGAACUUCCUUGAGAAGATT against Mgat4d: the z-score was 0.654.

Take CCUGCUAAGUGAAUUUGUGTT against Cmpk1: the z-score was 2.18 (active).

In the case of CCUAAGUUCCUGAAAAUAUTT against Epha5, the z-score is -0.454.

Regarding GGACCAGCUAAAUAUUAGUTT against Rgs2, the z-score is -0.315.

As to GCCAGUCCUUCAAGUGUAUTT against Jak2, the z-score was 4.16 (active).

With GGAUUAUCAAUGAAUAGCATT against Gabrb2, the z-score is 0.913.

As for CCCACCUUCAAGCAAGAACTT against Ifnk, the z-score was -2.51 (active).

For GGAAACAUUGUCAUCAUGATT against Olfr1299, the z-score was -0.787.

Regarding GGCUUUGUCUACACUUUCATT against Olfr1308, the z-score is -1.02.

As to GGACUUUGAAGAACUAAGUTT against Tfrc, the z-score is 1.01.

GGACUUUGGUUUUUGUAAGTT against Vasn: the z-score was -1.72.

Consider GGGCAUGCAAUGUUCAUGCTT against Rho, for which the z-score is 0.095.

Consider GGAUGGGAAGACUACCCGATT against Camta2, for which the z-score is -2.62 (active).

GGUCUCCAUAAGUGUCAGCTT against Cntfr: the z-score was -0.407.

For GGGACUGCAUACUUAAGUUTT against Amacr, the z-score was 1.31.

In the case of CCCAGGCUAUUUCAACAAUTT against Arhgef11, the z-score was -1.24.

As for CGACUUCAUAAGGUAUGCATT against Tnfrsf22, the z-score was -0.793.

For GGGACAAGUGGUUGAAACCTT against Prmt8, the z-score is -2.01 (active).

As to GCAAGGAGGUCCAACUAAGTT against Fzd8, the z-score is 0.239.

With CGGCAGAUGCAUUCAGGAUTT against Ccdc125, the z-score is 0.0172.

For the sequence GCAAUGAACUAUGAAGGCATT against Npm1, the z-score was -0.32.

In the case of GGAAUAAAACUUCUGAGAATT against Oog1, the z-score is -1.66.

For GGAAGCUAUGAACAAUACATT against Sulf2, the z-score was 0.00856.

Regarding GGGUACGUGAAGAAACUUCTT against Meig1, the z-score was -2.23 (active).

Source of the values: PubChem BioAssay AID1508600 (Functional Genomics Laboratory (NCATS/FGL), 2020).
